The values that follow come from PubChem BioAssay (EPA / NIEHS).

Read-out in assay [1]: Interleukin-1 alpha (IL1a), IL1A (gene 3552)
The assay can be described thus: BSK_KF3CT_IL1a: BioMAP Diversity Plus: KF3CT Assay for Interleukin-1 alpha (IL1a) Biomarker Activity (AID 2283070). The settings on record: primary human keratinocytes with fibroblasts; actives raise or lower the signal. A digest of the protocol:
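Chemicals were dosed onto co-cultured human keratinocytes and foreskin fibroblasts, IL-1a was quantified by ELISA at 24 h, and activity was fitted in both directions relative to DMSO controls.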

Read-out in assay [2]: TIMP metallopeptidase inhibitor 2 (TIMP2), TIMP2 (gene 7077)
The assay can be described thus: BSK_KF3CT_TIMP2: BioMAP Diversity Plus: KF3CT Assay for TIMP metallopeptidase inhibitor 2 (TIMP2) Biomarker Activity (AID 2283071). The settings on record: primary human keratinocytes with fibroblasts; actives raise or lower the signal. An outline of the steps: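 Cells: human keratinocytes co-cultured with foreskin fibroblasts. Treat with chemical, 24 h. Measure TIMP-2 by ELISA; fit curves bidirectionally vs DMSO baseline.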

Read-out in assay [3]: Transforming growth factor beta 1 (TGFb1), TGFB1 (gene 7040)
The assay can be described thus: BSK_KF3CT_TGFb1: BioMAP Diversity Plus: KF3CT Assay for Transforming growth factor beta 1 (TGFb1) Biomarker Activity (AID 2283072). The settings on record: primary human keratinocytes with fibroblasts; actives raise or lower the signal. A digest of the protocol: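 Primary human skin cells (keratinocytes, foreskin fibroblasts) were co-cultured, exposed to test chemical and sampled at 24 h. TGF-b1 levels were measured by ELISA and fitted bidirectionally relative to DMSO.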

Read-out in assay [4]: C-C motif chemokine 2 (Homo sapiens) (UniProt P13500)
The assay can be described thus: BSK_KF3CT_MCP1: BioMAP Diversity Plus: KF3CT Assay for Monocyte Chemoattractant Protein 1 (MCP1/CCL2) Biomarker Activity (AID 2283073). The note with it: primary human keratinocytes with fibroblasts; actives raise or lower the signal. A digest of the protocol: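 ELISA readout of MCP-1 after 24 h chemical dosing of a human skin primary co-culture of keratinocytes and foreskin fibroblasts. Activity was fitted in both directions against DMSO.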

Read-out in assay [5]: Matrix Metallopeptidase 9 (MMP9), MMP9 (gene 4318)
The assay can be described thus: BSK_KF3CT_MMP9: BioMAP Diversity Plus: KF3CT Assay for Matrix Metallopeptidase 9 (MMP9) Biomarker Activity (AID 2283074).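 As to AC50: MMP9 protein level quantified by ELISA in the co-culture.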 The settings on record: primary human keratinocytes with fibroblasts; actives raise or lower the signal. A digest of the protocol:
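Human keratinocyte/foreskin fibroblast co-culture; compound added; 24 h; MMP-9 by ELISA; bidirectional fit vs DMSO baseline.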

Read-out in assay [6]: urokinase plasminogen activator (uPA), PLAU (gene 5328)
Kind of assay: BSK_KF3CT_uPA: BioMAP Diversity Plus: KF3CT Assay for urokinase plasminogen activator (uPA) Biomarker Activity (AID 2283075). The settings on record: primary human keratinocytes with fibroblasts; actives raise or lower the signal. A digest of the protocol: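 ELISA readout of uPA, analyzed for signal gain or loss relative to DMSO, from a human primary keratinocyte–foreskin fibroblast co-culture measured 24 h after chemical treatment.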

Read-out in assay [7]: CD40, CD40 (gene 958)
Kind of assay: BSK_LPS_CD40: BioMAP Diversity Plus: LPS Assay for CD40 Biomarker Activity (AID 2283076). The settings on record: primary human HUVEC with PBMC; actives raise or lower the signal. A digest of the protocol:
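Cells were dosed, incubated 24 h, then assayed for CD40 by ELISA. Gain or loss of signal was analysed relative to DMSO controls. The culture paired human umbilical vein endothelium with peripheral blood mononuclear cells.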

Read-out in assay [8]: E-selectin (Homo sapiens) (UniProt P16581)
Kind of assay: BSK_LPS_Eselectin: BioMAP Diversity Plus: LPS Assay for Eselectin Biomarker Activity (AID 2283077). The note with it: primary human HUVEC with PBMC; actives raise or lower the signal. A digest of the protocol: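 Primary human vascular co-culture (endothelium plus PBMC) was dosed with chemical, then E-selectin quantified by ELISA at 24 h. Endpoint values derive from bidirectional curve fitting relative to DMSO.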

Read-out in assay [9]: Interleukin-8 (IL8), CXCL8 (gene 3576)
Kind of assay: BSK_LPS_IL8: BioMAP Diversity Plus: LPS Assay for Interleukin-8 (IL8) Biomarker Activity (AID 2283078). The note with it: primary human HUVEC with PBMC; actives raise or lower the signal. A digest of the protocol:
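Readout is IL-8 by ELISA, taken 24 h after compounds were added to LPS-stimulated endothelial/PBMC co-cultures. Both increases and decreases relative to DMSO control were scored through bidirectional fitting.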

Assay [10] in a line: BSK_LPS_SRB: Viability Assessment in the BioMAP Diversity Plus: LPS Assay (AID 2283079).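 Also: total protein by sulforhodamine B absorbance as a cytotoxicity measure; measured one day after compound addition; fitted in both directions against DMSO so loss or gain of signal counts.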 The settings on record: primary human HUVEC with PBMC. A digest of the protocol: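 Readout is SRB absorbance at 560 nm (0.1% stain, TCA-fixed parallel cultures) as a total-protein cytotoxicity measure. Cells: primary human umbilical vein endothelium plus peripheral blood mononuclear cells, 24 h after chemical exposure; DMSO served as baseline.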

Read-out in assay [11]: Interleukin-1 alpha (IL1a), IL1A (gene 3552)
Kind of assay: BSK_LPS_IL1a: BioMAP Diversity Plus: LPS Assay for Interleukin-1 alpha (IL1a) Biomarker Activity (AID 2283080). The settings on record: primary human HUVEC with PBMC; actives raise or lower the signal. A digest of the protocol:
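ELISA read-out of IL-1 alpha from a human primary vascular co-culture (endothelium plus PBMC) under LPS, sampled 24 hours post-dosing. Activity was fitted in both directions relative to DMSO controls.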

Read-out in assay [12]: Monocyte Chemoattractant Protein-1 (MCP1), CCL2 (gene 6347)
The assay can be described thus: BSK_LPS_MCP1: BioMAP Diversity Plus: LPS Assay for Monocyte Chemoattractant Protein-1 (MCP1) Biomarker Activity (AID 2283081).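 As to AC50: secreted MCP-1 protein quantified by ELISA in culture supernatant.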 The settings on record: primary human HUVEC with PBMC; actives raise or lower the signal. An outline of the steps: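 Human endothelial–PBMC co-cultures were dosed with chemical, then LPS-driven MCP-1 levels were quantified by ELISA at 24 h. Activity in either direction was fitted versus DMSO negative control.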

The nature of assay [13]: BSK_LPS_PGE2: BioMAP Diversity Plus: LPS Assay for Prostaglandin E2 (PGE2) Biomarker Activity (AID 2283082).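 As to AC50: secreted prostaglandin E2 measured by ELISA in LPS-stimulated co-culture.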 The note with it: primary human HUVEC with PBMC; actives raise or lower the signal. An outline of the steps: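 LPS-activated HUVEC/PBMC co-culture; cmpd dosed, 24 h; PGE2 by ELISA; bidirectional fit vs DMSO; SRB (0.1%, TCA-fixed, 560 nm) in parallel plates for overt cytotox.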

Read-out in assay [14]: Macrophage colony-stimulating factor (MCSF), CSF1 (gene 1435)
The assay can be described thus: BSK_LPS_MCSF: BioMAP Diversity Plus: LPS Assay for Macrophage colony-stimulating factor (MCSF) Biomarker Activity (AID 2283083). The note with it: primary human HUVEC with PBMC; actives raise or lower the signal. An outline of the steps:
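ELISA readout of M-CSF after 24 h compound exposure in a human endothelial/PBMC co-culture. Activity, in either direction, is fitted relative to DMSO vehicle.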

Read-out in assay [15]: Tissue Factor, F3 (gene 2152)
Kind of assay: BSK_LPS_TissueFactor: BioMAP Diversity Plus: LPS Assay for Tissue Factor Biomarker Activity (AID 2283084). The settings on record: primary human HUVEC with PBMC; actives raise or lower the signal. A digest of the protocol: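 ELISA signal for cell-surface Tissue Factor (CD142) was read 24 h after compound dosing of an LPS-stimulated human endothelial–PBMC primary co-culture. Gain or loss of signal was scored relative to DMSO.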

Read-out in assay [16]: Tumor necrosis factor (Homo sapiens) (UniProt P01375)
The assay can be described thus: BSK_LPS_TNFa: BioMAP Diversity Plus: LPS Assay for Tumour Necrosis Factor alpha (TNFa) Biomarker Activity (AID 2283085). The note with it: primary human HUVEC with PBMC; actives raise or lower the signal. A digest of the protocol: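 Read-out is ELISA of TNFa in primary human endothelial cell–PBMC co-cultures at 24 h after compound. Activity in either direction was fitted against DMSO.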

Read-out in assay [17]: Vascular cell adhesion molecule 1 (VCAM1), VCAM1 (gene 7412)
The assay can be described thus: BSK_LPS_VCAM1: BioMAP Diversity Plus: LPS Assay for Vascular cell adhesion molecule 1 (VCAM1) Biomarker Activity (AID 2283086). The note with it: primary human HUVEC with PBMC; actives raise or lower the signal. An outline of the steps:
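HUVEC + PBMC co-culture, LPS system; compound 24 h; VCAM-1 by ELISA; bidirectional fit vs DMSO control; parallel SRB (0.1%, TCA-fixed, 560 nm) for cytotoxicity.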

Read-out in assay [18]: CD38, CD38 (gene 952)
The assay can be described thus: BSK_SAg_CD38: BioMAP Diversity Plus: SAg Assay for CD38 Biomarker Activity (AID 2283087). The note with it: primary human HUVEC with PBMC; actives raise or lower the signal. A digest of the protocol:
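Human HUVEC plus PBMC co-culture stimulated with superantigen; CD38 measured by ELISA 24 h after chemical dosing. Fluorescence read-out, bidirectional fit against DMSO; cytotoxicity tracked in parallel by SRB and Alamar Blue.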

Read-out in assay [19]: CD40, CD40 (gene 958)
The assay can be described thus: BSK_SAg_CD40: BioMAP Diversity Plus: SAg Assay for CD40 Biomarker Activity (AID 2283088). The note with it: primary human HUVEC with PBMC; actives raise or lower the signal. A digest of the protocol: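 Compounds were dosed onto a human primary endothelial–PBMC co-culture, and after 24 h CD40 was quantified by ELISA using a fluorescence signal. Activity in either direction was fitted relative to DMSO.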

Read-out in assay [20]: CD69, CD69 (gene 969)
Kind of assay: BSK_SAg_CD69: BioMAP Diversity Plus: SAg Assay for CD69 Biomarker Activity (AID 2283089).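 As to AC50: cell surface CD69 protein quantified by ELISA with fluorescence detection.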 The settings on record: primary human HUVEC with PBMC; actives raise or lower the signal. An outline of the steps:
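Endothelial/PBMC co-culture; chemical added; 24 h incubation; CD69 ELISA with fluorescence detection; bidirectional fit vs DMSO.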

The source holds several records for some structures; these can differ, active in one and inactive in another. Calls of active or inactive are those of the source. The calls were made as follows: active = hit-call score of the fitted dose curve at least 0.9, where 1 is the maximum; inactive = score below 0.9.

Sequence of E-selectin (Homo sapiens) (P16581 whole entry, looked up): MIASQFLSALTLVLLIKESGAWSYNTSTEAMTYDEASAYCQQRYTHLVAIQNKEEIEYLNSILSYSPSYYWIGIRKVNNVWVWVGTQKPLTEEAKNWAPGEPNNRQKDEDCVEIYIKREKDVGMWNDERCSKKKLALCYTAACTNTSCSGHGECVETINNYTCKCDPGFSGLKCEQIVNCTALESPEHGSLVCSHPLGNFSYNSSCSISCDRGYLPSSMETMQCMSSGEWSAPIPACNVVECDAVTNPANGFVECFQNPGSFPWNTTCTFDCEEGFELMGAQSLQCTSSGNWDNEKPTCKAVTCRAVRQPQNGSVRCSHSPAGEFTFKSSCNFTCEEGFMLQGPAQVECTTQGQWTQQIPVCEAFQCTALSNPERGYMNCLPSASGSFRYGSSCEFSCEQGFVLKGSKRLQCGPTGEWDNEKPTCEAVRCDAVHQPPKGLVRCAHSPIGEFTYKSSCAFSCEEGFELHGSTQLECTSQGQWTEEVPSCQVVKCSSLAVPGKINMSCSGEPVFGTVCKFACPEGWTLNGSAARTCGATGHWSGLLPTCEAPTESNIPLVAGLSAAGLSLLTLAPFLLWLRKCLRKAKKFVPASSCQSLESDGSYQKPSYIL
Sequence of Tumor necrosis factor (Homo sapiens) (P01375 whole entry, looked up): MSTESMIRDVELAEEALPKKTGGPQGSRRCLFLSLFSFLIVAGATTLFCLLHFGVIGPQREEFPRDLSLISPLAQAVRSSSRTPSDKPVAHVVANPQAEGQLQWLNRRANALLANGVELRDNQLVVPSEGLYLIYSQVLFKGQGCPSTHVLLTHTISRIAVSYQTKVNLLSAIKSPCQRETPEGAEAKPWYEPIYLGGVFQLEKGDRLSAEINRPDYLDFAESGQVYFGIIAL

On to `Cc1cc(C)c(O)c(C(C)(C)C)c1`, for which the AC50 in assay [1] was 31.1 µM (active); in assay [2] it was 28.8 µM (active); in assay [3], 30.8 µM (active); in [4], 32.8 µM (active); in assay [5], 30.2 µM (active); in assay [6], 30.9 µM (active). Also, the AC50 in assay [7] is 30.9 µM (active); in assay [8] it was 32.1 µM (active); in assay [10] it was 36.3 µM (active); in assay [11] it was 32.7 µM (active); in assay [12], 36.7 µM (active); in [14], 34.4 µM (active). Moreover, the concentration at half-maximal activity (AC50) in [15] was 30.8 µM (active); in [17], 31.3 µM (active); in [18], 32.5 µM (active); in assay [19] it was 30.5 µM (active); in assay [20] it was 31.5 µM (active). For the same compound, the outcome in [9], in assay [13] and in assay [16] was inactive.

Regarding `O=C(c1ccccc1)c1ccc(O)cc1O`, the outcome in assay [1], in [2], in [3], in assay [4], in assay [7] and in assay [8] was inactive. The outcome in assay [9], in assay [10], in assay [11], in assay [12], in assay [14] and in assay [15] was inactive. The outcome in [16], in [17], in [19] and in [20] was inactive. Moreover, the half-maximal activity concentration (AC50) in assay [5] was 26 µM (active); in assay [13], 0.726 µM (active); in [18] it was 20 µM (active).

On to `Brc1nc2ccccc2s1`, for which the outcome in assay [1], in assay [2], in assay [3], in assay [4], in assay [5] and in assay [6] was inactive. The outcome in [7], in [8], in [9], in [10], in assay [12] and in assay [13] was inactive. Besides, the outcome in assay [14], in assay [15], in assay [16], in [17], in assay [18] and in assay [19] was inactive. Further, the result in assay [20] was inactive.

For `C[C@]12CC[C@H]3C(=CCc4cc(O)ccc43)[C@@H]1CCC2=O`, the outcome in [1], in assay [2], in assay [3], in [4], in assay [5] and in [7] was inactive. The result in assay [8], in assay [9], in [10], in [11], in [12] and in assay [13] was inactive. The result in assay [14], in assay [15], in assay [16], in [17], in [18] and in assay [19] was inactive. Further, the outcome in assay [20] was inactive.

In the case of `CC1=CC2C3C=CC(C3)C2C1C` (configuration not stated), the outcome in [1], in [2], in [3], in assay [4], in [5] and in assay [6] was inactive. In addition, the outcome in assay [7], in [8], in assay [9], in assay [10], in assay [11] and in assay [12] was inactive. Besides, the outcome in assay [13], in assay [14], in [15], in [17], in [18] and in assay [19] was inactive. The outcome in assay [20] was inactive. The AC50 in assay [16] was 31.3 µM (active).

`OCC(O)CC(F)(F)C(F)(F)C(F)(F)C(F)(F)C(F)(F)C(F)(F)C(F)(F)C(F)(F)F` (configuration not stated): the AC50 in assay [1] is 0.166 µM (active). Further, the result in assay [1], in assay [2], in assay [4], in assay [5], in assay [6] and in assay [7] was inactive. Besides, the outcome in assay [8], in assay [9], in [10], in assay [11], in assay [12] and in assay [13] was inactive. In addition, the result in [14], in assay [15], in assay [16], in [17], in assay [18] and in assay [19] was inactive. In addition, the outcome in assay [20] was inactive.
